# An excerpt weighted towards active compounds, which were near 3.8% of everything screened.
# Yeast superoxide – reduction of superoxide in aged yeast, primary screen, HTS. S. cerevisiae aged cells, superoxide DHE fluorescence; hits give low values. superoxide response (% of plate mean), % at 10 µM. 330,000 compounds, 0.18% hits. AID 2690, 2010;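 active = superoxide response under a set limit, about three screen SD below normal, cut at about 65% in these data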;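 note: yeast aged for seven days with compound at 30 °C before DHE staining; 100% = average MFI of all compound-treated wells on the plate with controls excluded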
# Mot1-301 SUMO – yeast Mot1-301 growth rescue at high temperature, primary screen, SUMOylation pathway inhibitor project, S. cerevisiae, ATP luminescence, 38.5C; S. cerevisiae Mot1-301 growth rescue; percent above DMSO median, 100 means doubled; growth rescue, % at 18.8 µM; 320,000 compounds, 1% hits;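 active = every valid replicate shows activation above 250% relative to neutral control wells; inactive = the rest, any valid replicate at or below 250%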;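 note: OY570 slx delta 5 strain wells were the positive control but not used for scaling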
# MPTP inh – mitochondrial permeability transition pore inhibitors, primary screen, biochemical, isolated mouse mitochondria, absorbance; 360,000 compounds, 1.4% hits; Ca2+ swelling absorbance, 30 min; inhibition, % at 10 µM;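 active = inhibition of 50% or more, scaled per plate between neutral and stimulator controls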;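 note: 0% = DMSO wells given calcium and 100% = 1 mM EGTA wells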
# FAS TE block – FAS thioesterase domain inhibitors, primary screen, biochemical, fluorescence intensity, uHTS; Fatty acid synthase (Homo sapiens), P49327; recombinant FAS-TE, OMFH fluorogenic substrate, fluorescence endpoint; inhibition, % at 15 µM; 360,000 compounds, 0.67% hits;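 active = compounds whose normalised, plate-corrected inhibition of enzyme fluorescence in the single-dose primary screen is 50% or more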;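 note: 0% = DMSO with enzyme and 100% = substrate without enzyme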
# aDG glyco act – activators of alpha-DG glycosylation, primary screen, uHTS, Pro5-aDG cells, AlphaScreen; 360,000 compounds, 0.22% hits; alpha-DG glycosylation AlphaScreen (IIH6); 0% Pro5, 100% B10-LARGE cell signal; activation, % at 10 µM;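 active = activation of at least 8% versus controls, or a plate z-score of at least 8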;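 note: Pro5 are CHO cells carrying HIG-tagged alpha-DG that lacks glycosylation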
# Cardio protect – cardioprotection against H2O2-induced cell death, primary screen, uHTS, H9c2 cells, ATPLite luminescence; H9c2 cardiomyocytes, H2O2 injury protection, 2 h; protection from H2O2 cell death, % at 20 µM; 360,000 compounds, 0.63% hits;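 active = compounds giving at least 50% protection of heart cells from peroxide-induced death in the single-dose screen, raw or plate-pattern-corrected value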;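 note: 0% = DMSO wells with peroxide and 100% = DMSO wells without peroxide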
# MPTP counter – fluorescence retest of MPTP screen hits in isolated mitochondria, single concentration; shares compounds with MPTP inh; membrane potential, Rhodamine 123 fluorescence; inhibition, % at 10 µM; 5,000 compounds, 78% hits; AID 624504, 2012; in the data active = inhibition above about 22%;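 note: 0% = DMSO vehicle and 100% = positive control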
# MPTP abs DR – mitochondrial permeability transition pore inhibitors, dose response, biochemical, absorbance, uHTS hits | shares compounds with MPTP inh | 780 compounds, 58% hits | IC50, µM | AID 651561, 2012 | isolated mitochondria swelling; in the data active = IC50 below about 20 µM
# MPTP cs DR – fluorescent counter-screen in isolated mitochondria, dose response, counter-screen for MPTP inhibitor project, biochemical, fluorescence, uHTS hits | shares compounds with MPTP inh | isolated mitochondria counterscreen, fluorescence read-out | IC50, µM | 780 compounds, 49% hits | AID 651564, 2012; in the data active = IC50 below about 80 µM
# * = called active by the depositor; i = inactive; · = no result shown.
SMILES,Yeast superoxide,Mot1-301 SUMO,MPTP inh,FAS TE block,aDG glyco act,Cardio protect,MPTP counter,others
Clc1ccc(COc2cccc(CNCc3ccncc3)c2)cc1,110,10,68*,1,6,-19,85*,
COc1ccc(CCNc2ccc(N3C(=O)CC(C)C3=O)cc2[N+](=O)[O-])cc1OC (stereo not given),90,3,96*,4,1,-17,82*,
Cc1ccc2nc(-c3ccc(N4C(=O)CC(N5CCN(CCO)CC5)C4=O)cc3)sc2c1 (stereo not given),97,-17,94*,-6,0,-7,-6,MPTP abs DR=19*;MPTP cs DR=>80
CCc1ccc(C(=O)NCC2(c3ccccc3)CCOCC2)o1,·,·,1,-8,0,-3,·,
COC(=O)c1ccc(NC(=S)NCCC2=CCCCC2)cc1,108,-13,89*,34,0,-20,87*,
O=C(c1ccc2c(c1)OCO2)N1CCN(c2ccc(C(F)(F)F)cn2)CC1,94,-9,-1,-1,0,-14,·,
CCOC(=O)C1(C)CCCN(C(=O)c2cccnc2SC)C1 (stereo not given),·,·,-1,-4,0,5,·,
CCc1oc(C(=O)O)cc1CN(CC)CC,85,-8,-2,-6,0,1,·,
COCCn1c(C)cc(C(=O)CSc2nc(C)cc(C)c2C#N)c1C,105,6,66*,33,0,-10,4,MPTP abs DR=i;MPTP cs DR=58*
COc1ccccc1CO/N=C/NC(=O)c1c(OC)ccnc1Oc1ccc(F)cc1,103,4,2,11,0,14,·,
CC(C)S(=O)(=O)c1csc(NC(=O)Nc2ccc(Cl)cc2)c1,98,-2,76*,6,0,-8,79*,
CCC(C)[C@H]1CN=C(N)N1CCc1cccc2ccccc12 (stereo not given in full),100,2,90*,-29,0,-6,0,MPTP abs DR=6.5*;MPTP cs DR=30*
Cc1cc(C)cc(NC(=S)NCCSc2ccc(Cl)cc2)c1,120,-7,87*,31,1,-10,98*,
CCOc1ccc(/C=N/NC(=O)c2nnn(-c3nonc3N)c2-c2ccc(OCC)cc2)cc1,96,77,-1,2,0,2,·,
COc1ccc(NC(=S)Nc2ccc(OC)cc2OC)c(OC)c1,93,-5,0,-5,0,2,·,
C=CCOc1c(Cl)cc(Cl)cc1S(=O)(=O)NCCO,·,·,0,-1,1,-10,·,
CN1C(=S)SC(N(O)C(=O)Nc2ccc(Cl)c(Cl)c2)C1(C)C (stereo not given),94,40,98*,-63,0,-17,86*,
N=C1/C(=C\c2coc3ccccc3c2=O)C(=O)N=C2SC(c3ccncc3)=NN12,94,-27,94*,-20,0,0,64*,
CC(C)(C)n1ncc(Oc2ccccc2[N+](=O)[O-])c(Cl)c1=O,103,4,86*,-4,2,-28,34*,
CS(=O)(=O)Nc1ccc2c(c1)[C@H]1C[C@H](CC(=O)NCc3cccc(F)c3)O[C@@H](CO)[C@H]1O2,·,·,4,-4,0,-11,·,
Cc1cc(SCC(=O)N/N=C/c2ccc(O)cc2O)nc2ccccc12,96,3,68*,14,0,46,71*,
Clc1ccc2ncc(-c3nnnn3-c3ccccc3)c(-c3ccccc3)c2c1,116,63,-1,23,0,-15,·,
